Experimental data taken from PubChem BioAssay.
Active and inactive are the calls of the source.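 The calls were made as follows, unless noted: active = inhibition above 20% together with a positive visual image hit; inconclusive = visual image hit but inhibition not above 20%; inactive = no visual image hit.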

What was measured:
[1] = inhibitors of TNFa-induced NFkB p65 translocation, primary screen, imaging, HUVEC, MLSMR starter and 10KST1 sets (AID 438); conditions: HUVEC TNFa-induced p65 nuclear translocation; cell count: measured here: nuclei count (cytotoxicity indicator), at 2.08 µM; inhibition: at 2 µM, stronger effect = higher value, 0% TNFa-plus-vehicle, 100% no-TNFa wells;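 also: compound added about 3h40 before a 20 min TNFalpha stimulation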;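 as to inhibition: signal is the nuclear over cytoplasmic p65 intensity ratio per well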
[2] = reduction of polyQ htt aggregates in cells – imaging, exon1htt(103Q)mCFP cells, high-content imaging, primary screen (AID 483;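 active = visual image review flags a hit and inhibition of aggregation exceeds 20%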;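 also: compound exposure lasted 3 days before fixation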;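 as to nuclei count: percent of the per-plate median nuclei count of sample wells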); conditions: exon1htt(103Q)mCFP cell line, aggregate imaging, at 2 µM; inhibition of aggregation: stronger effect = higher value; nuclei count: measured here: cell count, toxicity
[3] = endothelial E-selectin expression blockers – imaging, HUVEC, immunofluorescence, MLSMR starter and 10KST1 sets, primary screen (AID 487;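 active = visually confirmed hit in the image check and inhibition above 20%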;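 as to inhibition: signal is fraction of cell area covered by stained E-selectin grains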;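 as to nuclei count: 100% = median nuclei count of all wells on the same plate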); conditions: HUVEC TNFalpha-induced E-selectin immunofluorescence imaging, at 2 µM; inhibition: stronger effect = higher value; nuclei count: measured here: cell number, toxicity
[4] = target: Voltage-gated potassium channel subunit beta-2 (Rattus norvegicus) (UniProt P62483); test: inhibitors of rat Kvbeta2 reductase activity – biochemical, NADPH fluorescence, primary screen (AID 622;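 active = fluorescence slope higher than the sample average by over 3 SD, cut at about -0.22 in these data, passing the limit was not always enough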;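 also: slope of raw intensity against log time taken from 70 to 1610 s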); conditions: recombinant KvBeta, 4-cyanobenzaldehyde reduction, at 10 µM, stronger effect = higher value
[5] = target: Voltage-gated potassium channel subunit beta-2 (Rattus norvegicus) (UniProt P62483); test: enhancers of rat Kvbeta2 NADPH turnover – biochemical, NADPH fluorescence, primary screen (AID 623;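 active = NADPH fluorescence slope more negative than the mean of all samples by about 3 SD, 99.7% confidence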;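 also: fluorescence intensity change per second fitted from 20 to 320 s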); conditions: Recombinant KvBeta, NADPH fluorescence decrease slope, 10 min; at 10 µM; stronger effect = lower value
[6] = target: Alpha-2C adrenergic receptor (Homo sapiens) (UniProt P18825); test: compounds altering alpha2C-coupled GIRK flux – cell-based, HEK293 alpha2C/GIRK1/2, thallium flux, primary screen (AID 624;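 active = fluorescence slope after compound addition differing from the mean of all screened samples at 99.7% confidence, in either direction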;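 also: slope of fluorescence ratio to pre-addition baseline per second over 15 to 24 s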); conditions: thallium flux BTC fluorescence, at 10 µM, actives lie on both sides
[7] = blockers of RIG-like receptor reporter activation – cell-based, Sendai virus stimulus, luciferase, 10K MLSCN set, TLR/RLR signaling modifier project, primary screen (AID 602276;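 active = inhibition at or above 50% at 10 µM; inactive = inhibition below 50%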;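 also: firefly luciferase from ISG56 promoter only with Renilla not read in this screen; 0% = Sendai virus plus DMSO and 100% = medium plus DMSO without virus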); conditions: HEK293 RL24 IRF3 luciferase reporter, at 10 µM, stronger effect = higher value
[8] = TLR3 IRF3 reporter activation blockers – cell-based, poly I:C stimulus, luciferase, 10K MLSCN set, primary screen (AID 602277;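 active = inhibition of the reporter signal at or above 50%; inactive = inhibition below 50%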); conditions: HEK293-TLR3 RL24 IRF3 luciferase reporter, at 10 µM, stronger effect = higher value

Sequence of Voltage-gated potassium channel subunit beta-2 (Rattus norvegicus) (P62483 whole entry, looked up): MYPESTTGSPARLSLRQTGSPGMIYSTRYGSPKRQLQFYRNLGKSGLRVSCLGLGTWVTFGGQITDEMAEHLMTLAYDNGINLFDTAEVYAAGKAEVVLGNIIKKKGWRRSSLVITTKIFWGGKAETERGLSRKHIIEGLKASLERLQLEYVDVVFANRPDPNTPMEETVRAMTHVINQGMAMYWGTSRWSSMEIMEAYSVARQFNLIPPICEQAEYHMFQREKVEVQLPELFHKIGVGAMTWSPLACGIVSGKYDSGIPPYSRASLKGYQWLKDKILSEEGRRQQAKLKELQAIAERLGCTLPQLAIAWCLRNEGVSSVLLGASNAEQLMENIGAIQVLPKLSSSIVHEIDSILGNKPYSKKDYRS
Sequence of Alpha-2C adrenergic receptor (Homo sapiens) (P18825 whole entry, looked up): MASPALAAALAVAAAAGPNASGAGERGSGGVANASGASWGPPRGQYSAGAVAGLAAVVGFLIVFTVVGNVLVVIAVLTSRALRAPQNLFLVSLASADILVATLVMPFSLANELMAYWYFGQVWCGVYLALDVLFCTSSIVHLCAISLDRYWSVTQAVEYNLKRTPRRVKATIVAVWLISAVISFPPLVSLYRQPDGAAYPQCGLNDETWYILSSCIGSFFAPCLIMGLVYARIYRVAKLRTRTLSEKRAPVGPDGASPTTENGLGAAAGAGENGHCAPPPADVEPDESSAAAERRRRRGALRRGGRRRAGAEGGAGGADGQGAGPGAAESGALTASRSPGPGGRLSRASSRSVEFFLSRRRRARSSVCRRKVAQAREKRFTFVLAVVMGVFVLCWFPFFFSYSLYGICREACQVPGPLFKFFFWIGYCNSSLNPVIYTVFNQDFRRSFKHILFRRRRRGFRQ

Row | Compound | cell count [1] | inhibition [1] | inhibition of aggregation [2] | nuclei count [2] [%] | inhibition [3] | nuclei count [3] [%] | fluorescence slope [4] | NADPH fluorescence slope [5] | slope [6] | inhibition [7] | inhibition [8]
1 | OC(CN1CCN(c2ccccc2)CC1)c1ccc2c(c1)CCN2 (stereo not drawn) | 604 | -1.6% (inactive) | 9.3% (inactive) | 82.3 | -60.6% (inactive) | 108 | -0.571 (inactive) | -2.8e-05 (inactive) | 0.00657 (inactive) | 6.89% (inactive) | 32.4% (inactive)
2 | COc1ccccc1C(=O)NCCNC(=O)c1ccco1 | 388 | 6.3% (inactive) | 5.6% (inactive) | 110 | -78% (inactive) | 113 | -0.412 (inactive) | -4.6e-05 (inactive) | 0.00705 (inactive) | -4.73% (inactive) | -9.5% (inactive)
3 | CC1=C(C(=O)NCc2ccccc2)C(c2ccccc2OCC(N)=O)NC(=O)N1 (stereo not drawn) | 355 | -8.1% (inactive) | 14.3% (inactive) | 96.4 | -16.7% (inactive) | 98.2 | -0.428 (inactive) | 7.3e-06 (inactive) | 0.00981 (inactive) | 6.63% (inactive) | 14.9% (inactive)
4 | COc1cccc(C2C(C(=O)c3ccc(C)o3)=C(O)C(=O)N2CCCN(C)C)c1 (stereo not drawn) | 239 | -10.9% (inactive) | 45.3% (active) | 83.9 | -110% (inactive) | 111 | -0.592 (inactive) | -5.1e-05 (inactive) | 0.00639 (inactive) | 10.4% (inactive) | 15.6% (inactive)
5 | CC1=Nn2c(nnc2-c2ccc(F)cc2)SC1 | 340 | -2.4% (inactive) | 4% (inactive) | 107 | -66% (inactive) | 95.6 | -0.33 (inactive) | -4.3e-05 (inactive) | 0.00575 (inactive) | -12.4% (inactive) | -3.16% (inactive)
6 | C=CCn1c(SCC(=O)NCC2CCCO2)nc2scc(-c3ccco3)c2c1=O (stereo not drawn) | 557 | -10.3% (inactive) | -29.4% (inactive) | 98.5 | 28.1% (inactive) | 98.7 | -0.459 (inactive) | -0.000271 (active) | 0.00487 (inactive) | 11.9% (inactive) | 13.5% (inactive)
7 | CC(=O)NC(=O)NC1CSCC1OC(C)=O (stereo not drawn) | 590 | 1.2% (inactive) | 23.1% (inactive) | 99 | -110% (inactive) | 132 | -0.445 (inactive) | -1.3e-05 (inactive) | 0.00811 (inactive) | 11% (inactive) | 12% (inactive)
8 | Cc1ccc(C(=O)N2CCN(C(=O)c3ccc(C)c(C)c3)C(C)C2)cc1C (stereo not drawn) | 409 | -0.7% (inactive) | -2.3% (inactive) | 94.3 | -179% (inactive) | 200 | -0.264 (inactive) | -5.3e-05 (inactive) | 0.00164 (inactive) | 4.92% (inactive) | 22.7% (inactive)
9 | CCOC(=O)N1CCN(S(=O)(=O)c2ccc(F)c(C(=O)Nc3cc(C)cc(C)c3)c2)CC1 | 578 | -19.7% (inactive) | 16.1% (inactive) | 62.7 | -87% (inactive) | 111 | -0.393 (inactive) | -1.2e-05 (inactive) | 0.00302 (inactive) | 1.83% (inactive) | 14.3% (inactive)
10 | CCOC(=O)N1CCC(N(CCCOC)C(=O)Nc2ccc(CC)cc2)CC1 | 574 | 2.2% (inactive) | -21.3% (inactive) | 106 | 12.1% (inactive) | 93.2 | -0.531 (inactive) | -2.6e-05 (inactive) | 0.00487 (inactive) | 4.87% (inactive) | 9.22% (inactive)
11 | CCCCn1cnc2c1c(=O)n(C)c(=O)n2C | 797 | -7.5% (inactive) | 25.6% (inactive) | 101 | -35.5% (inactive) | 119 | -0.374 (inactive) | -1.9e-05 (inactive) | 0.00541 (inactive) | -11.6% (inactive) | -3.57% (inactive)
12 | CC1CCc2nn(CC(=O)NCCCN3CCOCC3)cc2C1 (stereo not drawn) | 608 | 10.3% (inactive) | -17.8% (inactive) | 125 | 28.4% (inactive) | 107 | -0.578 (inactive) | -1.9e-05 (inactive) | 0.0058 (inactive) | 8.95% (inactive) | 36.3% (inactive)
13 | O=S(=O)(c1ccc(N2CCN(c3ccc(F)cc3)CC2)cc1)N1CCCC1 | 230 | 14% (inactive) | -8.7% (inactive) | 95.7 | -32.4% (inactive) | 106 | -0.476 (inactive) | -2.4e-05 (inactive) | 0.00651 (inactive) | 10.2% (inactive) | 19.7% (inactive)
14 | CCOc1cc(NC(=O)c2ccco2)c(OCC)cc1NC(=O)CCC(=O)NCc1cccnc1 | 600 | 4.9% (inactive) | 2.6% (inactive) | 97.7 | 16% (inactive) | 90.3 | -0.358 (inactive) | 1.7e-05 (inactive) | 0.00315 (inactive) | 9.41% (inactive) | 23.3% (inactive)
15 | CN(C(=O)c1ccccc1Cl)c1ccccc1 | 611 | -2.4% (inactive) | 3% (inactive) | 107 | -28.1% (inactive) | 92.5 | -0.561 (inactive) | -2e-06 (inactive) | 0.00587 (inactive) | 15% (inactive) | 18.4% (inactive)
16 | CSc1nc2ccccc2c(=O)n1N | 618 | 7.8% (inactive) | 12.4% (inactive) | 90.5 | 28.4% (inactive) | 84.2 | -0.404 (inactive) | -1.3e-05 (inactive) | 0.00832 (inactive) | 13% (inactive) | 19% (inactive)
17 | CCc1cc2c(CN3CCN(CCO)CC3)cc(=O)oc2cc1O | 396 | 1.3% (inactive) | -12.5% (inactive) | 102 | -34.5% (inactive) | 60.8 | -0.0121 (active) | 1.7e-06 (inactive) | 0.00408 (inactive) | 17.8% (inactive) | 27% (inactive)
18 | COc1ccc(N2CCN(c3ccc(NC(=O)C4CCCCC4)cc3C#N)CC2)cc1 | 676 | -0.6% (inactive) | -30.8% (inactive) | 104 | -14.3% (inactive) | 121 | -0.586 (inactive) | -1.7e-05 (inactive) | 0.00529 (inactive) | 4.18% (inactive) | 7.51% (inactive)
19 | CCOCCCNC(=O)C1CCN(S(=O)(=O)N(CC(C)C)CC(C)C)CC1 | 689 | -5.1% (inactive) | 17.3% (inactive) | 79.1 | -91.6% (inactive) | 100 | -0.503 (inactive) | -5.5e-05 (inactive) | 0.00467 (inactive) | 16.6% (inactive) | 19.9% (inactive)
20 | Cc1ccc2nc(-c3ccccn3)cc(C(=O)N3CCN(c4ncccn4)CC3)c2c1 | 367 | -5.9% (inactive) | 0% (inactive) | 107 | 6% (inactive) | 115 | -0.346 (inactive) | -5.1e-05 (inactive) | 0.00536 (inactive) | 4.96% (inactive) | 8.03% (inactive)
21 | CC(C)(C)NC(=O)CN(C(=O)CS(=O)CC(=O)Nc1ccc(F)cc1)c1ccc(Cl)cc1 (stereo not drawn) | 879 | -4.2% (inactive) | 3.2% (inactive) | 66.8 | -9.8% (inactive) | 118 | -0.35 (inactive) | 1.3e-05 (inactive) | 0.00479 (inactive) | 19.1% (inactive) | 19.5% (inactive)
22 | CSc1nc(C)cc(Oc2ccc(=O)n(C)n2)n1 | 380 | -0.7% (inactive) | 1.1% (inactive) | 101 | -30.2% (inactive) | 109 | -0.478 (inactive) | -4.2e-06 (inactive) | 0.00506 (inactive) | 1.26% (inactive) | 22.5% (inactive)
23 | CCCC(C)c1nnc(NC(=O)C2CCCO2)s1 (stereo not drawn) | 575 | 0% (inactive) | -11.3% (inactive) | 97.6 | 9.1% (inactive) | 103 | -0.524 (inactive) | -4e-05 (inactive) | 0.00609 (inactive) | -3.58% (inactive) | -11.9% (inactive)
24 | Nc1nnc(SCc2cc3c(cc2Cl)OCO3)s1 | 379 | 7.6% (inactive) | -3.1% (inactive) | 110 | -30.6% (inactive) | 111 | -0.477 (inactive) | -6.6e-05 (inactive) | 0.00689 (inactive) | 0.13% (inactive) | 9.87% (inactive)
25 | CC(C)CCNc1cc(=O)n(C)c(=O)n1C | 686 | -3.9% (inactive) | -15.5% (inactive) | 108 | 28.9% (inactive) | 88 | -0.459 (inactive) | 5e-05 (inactive) | 0.00778 (inactive) | 0.49% (inactive) | 8.23% (inactive)
26 | CC(=O)CCc1c(C)[nH]c2ccccc2c1=O | 360 | 9.1% (inactive) | -8.9% (inactive) | 123 | -3.8% (inactive) | 102 | -0.523 (inactive) | 6.6e-05 (inactive) | 0.00588 (inactive) | -9.69% (inactive) | -2.97% (inactive)
27 | C=CCn1c(COc2ccccc2)nnc1SCC(=O)C(C)(C)C | 733 | 0.9% (inactive) | -8.3% (inactive) | 102 | 7.8% (inactive) | 98.4 | -0.449 (inactive) | -3.9e-05 (inactive) | 0.00312 (inactive) | 3.19% (inactive) | 22.7% (inactive)
28 | Cc1cc(Nc2ccc(C(=O)O)cc2)n2nc(C)nc2n1 | 822 | 3.9% (inactive) | 9.8% (inactive) | 109 | -13.7% (inactive) | 106 | -0.543 (inactive) | -1.5e-05 (inactive) | 0.00685 (inactive) | 7.19% (inactive) | 21% (inactive)
